Our source for the Potency values is PubChem BioAssay (NCATS).

Inconclusive results are not listed. The source made the active and inactive calls. Calls come from the whole dose curve; as a rule, active = well fitted inhibition curve with a large enough effect; inconclusive = small, poorly fitted or top-dose-only effect; inactive = flat fitted curve, though single readings scatter.

Common to all, as to assay: qHTS profiling for inhibitors of Plasmodium falciparum proliferation (AID 504749); note: nearly all actives have a fitted effect of over 60% in size
What all share (details): P. falciparum in erythrocytes, SYBR Green DNA, 72 h; series mostly up to 28.7 µM

In one assay the test system is 7G8. In short, it runs like this:
(§1)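 Parasite proliferation within erythrocytes, 72 h exposure. Endpoint: SYBR Green I fluorescence after overnight lysis at room temperature. Controls: 0.29 uM artemisinin, DMSO.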

Another assay relates to AA1029. In short, it runs like this:
as §1

The subject of another assay is AS120. Summed up: as §1
A further assay relates to ATS189. Summed up: as §1
A further assay has as its system ATS95. In short, it runs like this: as §1
A further assay concerns C2A. Summed up:
as §1

In another assay the test system is CP185. In short, it runs like this: as §1
The next assay has as its system CP191. In short, it runs like this: as §1
For another assay, the system named is CP192. Summed up: as §1
For a further assay, the system named is CP194. Summed up:
as §1

The next assay has as its system CP201. Summed up:
as §1

The next assay deals with CP203. Summed up: as §1
A further assay relates to CP211. In short, it runs like this: as §1
For a further assay, the system named is CP215. Summed up: as §1
The subject of another assay is CP217. Summed up:
as §1

The next assay relates to CP237. In short, it runs like this: as §1
The next assay relates to CP238. In short, it runs like this: as §1
A further assay relates to CP247. Summed up: as §1
The next assay concerns CP250. Summed up:
as §1

The next assay concerns CP252. Summed up:
as §1
Potency is the fitted concentration of half-maximal effect.

`O=C(O)c1ccc(NC(=O)[C@H](Cc2ccc(O)cc2)NC(=O)c2ccccc2)cc1`: the Potency result in the assay on 7G8, in the assay on AA1029, with AS120, in the assay with ATS189, in the assay on ATS95 and in the assay on C2A was “inactive” throughout. Further, the Potency entry in the assay with CP185, in the assay with CP191, with CP192, in the assay with CP194, in the assay with CP201 and in the assay with CP203 was “inactive” in each case. Moreover, the Potency entry in the assay on CP211, in the assay with CP215, in the assay on CP217, with CP237, in the assay with CP238 and with CP247 was “inactive” throughout. The Potency result in the assay on CP250 and with CP252 was “inactive” each time.
Take `CN1C(=O)C[C@@H](C(=O)N[C@@H](Cc2cnc[nH]2)C(=O)N2CCC[C@H]2C(N)=O)NC1=O`: the Potency result in the assay with 7G8, with AA1029, in the assay with AS120, with ATS189, in the assay on ATS95 and in the assay with C2A was “inactive” each time. Further, the Potency entry with CP185, with CP191, with CP192, in the assay on CP194, in the assay with CP201 and in the assay with CP203 was “inactive” each time. For the same compound, the Potency entry in the assay with CP211, with CP215, with CP217, with CP237, in the assay on CP238 and in the assay on CP247 was “inactive” in each case. Besides, the Potency entry in the assay on CP250 and with CP252 was “inactive” each time.
For `CC(C)(C)CC(C)(C)c1cc(Cc2cc(C(C)(C)CC(C)(C)C)cc(-n3nc4ccccc4n3)c2O)c(O)c(-n2nc3ccccc3n2)c1`, the Potency entry with 7G8, with AA1029, with AS120, with ATS189, with ATS95 and in the assay on C2A was “inactive” throughout. The Potency result in the assay on CP185, with CP191, in the assay on CP192, with CP194, in the assay with CP201 and in the assay with CP203 was “inactive” throughout. Further, the Potency result in the assay with CP211, in the assay on CP215, in the assay with CP217, in the assay on CP237, in the assay with CP238 and with CP247 was “inactive” each time. The Potency entry in the assay with CP250 and with CP252 was “inactive” each time.
Take `CC(=O)N=c1sc(S(N)(=O)=O)nn1C`: the Potency result in the assay with 7G8, in the assay on AA1029, in the assay with AS120, with ATS189, in the assay on ATS95 and with C2A was “inactive” throughout. Further, the Potency entry in the assay on CP185, in the assay on CP191, in the assay with CP192, with CP194, in the assay with CP201 and with CP203 was “inactive” each time. In addition, the Potency result in the assay with CP211, in the assay on CP215, in the assay on CP217, in the assay on CP237, in the assay with CP238 and with CP247 was “inactive” throughout. The Potency entry with CP250 and in the assay on CP252 was “inactive” each time.
In the case of `CN1C(=O)OC(C)(C)C1=O`, the Potency result with 7G8, in the assay with AA1029, in the assay with AS120, with ATS189, in the assay on ATS95 and in the assay with C2A was “inactive” throughout. The Potency result with CP185, with CP191, with CP192, in the assay with CP194, with CP201 and in the assay with CP203 was “inactive” in each case. Moreover, the Potency entry with CP211, with CP215, with CP217, with CP237, in the assay with CP238 and with CP247 was “inactive” throughout. Besides, the Potency entry with CP250 and in the assay with CP252 was “inactive” throughout.
Consider `FC(F)(F)C(F)(F)C(F)(F)C(F)(F)C(F)(F)C(F)(F)F`, for which the Potency entry with 7G8, with AA1029, with AS120, with ATS189, with ATS95 and in the assay on C2A was “inactive” each time. Besides, the Potency result with CP185, with CP191, in the assay with CP192, with CP194, with CP201 and in the assay with CP203 was “inactive” in each case. Further, the Potency result in the assay on CP211, in the assay on CP215, with CP217, in the assay on CP237, with CP238 and with CP247 was “inactive” in each case. For the same compound, the Potency entry in the assay with CP250 and in the assay on CP252 was “inactive” each time.
As to `OB(O)O`, the Potency result in the assay with 7G8, with AA1029, in the assay with AS120, in the assay on ATS189, in the assay with ATS95 and in the assay on C2A was “inactive” each time. Also, the Potency result in the assay on CP185, in the assay with CP191, in the assay on CP192, with CP194, in the assay on CP201 and with CP203 was “inactive” each time. For the same compound, the Potency result in the assay on CP211, in the assay with CP215, with CP217, in the assay on CP237, in the assay with CP238 and with CP247 was “inactive” throughout. The Potency result with CP250 and in the assay with CP252 was “inactive” throughout.
For `CCc1ccc(S(=O)(=O)O)cc1`, the Potency entry in the assay with 7G8, with AA1029, in the assay on AS120, in the assay on ATS189, with ATS95 and in the assay with C2A was “inactive” each time. For the same compound, the Potency entry in the assay with CP185, in the assay on CP191, with CP192, in the assay on CP194, with CP201 and with CP203 was “inactive” in each case. Besides, the Potency entry with CP211, in the assay with CP215, with CP217, in the assay on CP237, in the assay with CP238 and in the assay with CP247 was “inactive” throughout. For the same compound, the Potency result in the assay on CP250 and with CP252 was “inactive” throughout.
Turning to `CCCCCc1ccc(C)cc1O`, in the assay with 7G8, the Potency was 12.6 µM (active). For the same compound, the Potency result with AA1029, in the assay with AS120, with ATS189, in the assay on ATS95, with C2A and in the assay with CP185 was “inactive” each time. For the same compound, the Potency entry in the assay on CP191, in the assay on CP192, with CP194, with CP201, in the assay on CP203 and in the assay with CP211 was “inactive” in each case. For the same compound, the Potency entry in the assay on CP215, with CP217, in the assay on CP237, in the assay with CP238, with CP250 and in the assay on CP252 was “inactive” in each case.
On to `O=C(NNCNNC(=O)c1ccncc1)c1ccncc1`, for which the Potency result with 7G8, in the assay on AA1029, in the assay with AS120, in the assay with ATS189, in the assay with ATS95 and in the assay on C2A was “inactive” in each case. The Potency entry in the assay with CP185, in the assay on CP191, in the assay on CP192, with CP194, in the assay on CP201 and in the assay with CP203 was “inactive” in each case. Besides, the Potency entry in the assay with CP211, with CP215, in the assay with CP217, with CP237, in the assay on CP238 and with CP247 was “inactive” each time. In addition, the Potency entry in the assay on CP250 and with CP252 was “inactive” throughout.
Take `O=P(O)(O)OC[C@H]1O[C@](O)(COP(=O)(O)O)[C@@H](O)[C@@H]1O`: the Potency result in the assay on 7G8, in the assay on AA1029, in the assay on AS120, in the assay on ATS189, in the assay with ATS95 and in the assay on C2A was “inactive” throughout. Moreover, the Potency result with CP185, with CP191, with CP192, in the assay with CP201, in the assay on CP203 and in the assay with CP211 was “inactive” in each case. The Potency entry with CP215, with CP217, in the assay with CP237, with CP238, in the assay with CP247 and in the assay with CP250 was “inactive” each time. In addition, the Potency result in the assay with CP252 was “inactive”.
In the case of `O=P(O)(O)OC[C@H](O)CO`, the Potency entry with 7G8, with AA1029, with AS120, in the assay with ATS189, in the assay with ATS95 and in the assay on C2A was “inactive” in each case. In addition, the Potency entry in the assay on CP185, in the assay with CP191, with CP192, in the assay on CP194, in the assay on CP201 and with CP203 was “inactive” each time. Also, the Potency result with CP211, in the assay with CP217, in the assay with CP237, in the assay on CP238, in the assay on CP247 and with CP250 was “inactive” each time. For the same compound, the Potency entry in the assay on CP252 was “inactive”.
For `CSc1nc2cc(Oc3cccc(Cl)c3Cl)c(Cl)cc2[nH]1`, the Potency was 8.91 µM (active) in the assay with 7G8; 11.2 µM (active) in the assay on AA1029; 11.2 µM (active) in the assay on AS120; 6.31 µM (active) in the assay on ATS189; 8.91 µM (active) in the assay on ATS95; 11.2 µM (active) in the assay on CP185. Besides, the Potency with CP191 was 3.98 µM (active); with CP194, 13.5 µM (active); in the assay with CP201 it was 10.7 µM (active); with CP211, 10.7 µM (active); in the assay on CP215 it was 9.53 µM (active); in the assay with CP217, 3.98 µM (active). In addition, the Potency in the assay with CP237 is 11.2 µM (active); with CP238, 8.91 µM (active); in the assay on CP247, 3.16 µM (active); in the assay with CP250, 2.24 µM (active); in the assay with CP252 it was 3.16 µM (active).
As for `CCCCO`, the Potency result in the assay with 7G8, in the assay on AA1029, with AS120, with ATS189, in the assay with ATS95 and with C2A was “inactive” each time. Besides, the Potency entry with CP185, with CP191, in the assay with CP192, with CP194, in the assay with CP201 and with CP203 was “inactive” throughout. The Potency result with CP211, in the assay with CP217, with CP237, in the assay on CP238, in the assay on CP247 and with CP250 was “inactive” in each case. For the same compound, the Potency result in the assay on CP252 is “inactive”.
